PubChem BioAssay (EPA / NIEHS)
The source made the active and inactive calls. How the source made its calls: active means hit-call score of the fitted dose curve at least 0.9, where 1 is the maximum; inactive means score below 0.9.

Test: CCTE_Simmons_MITO_basal_resp_rate: CCTE's HepG2 Seahorse XF Respirometric Screening Assay at Basal Respiratory State, Simmons Lab (AID 2284001)
Conditions: actives raise or lower the signal
Experimental: CCTE_Simmons_MITO is cell-based, respirometric assay using HepG2 cells and a Seahorse XF Analyzer to measure oxygen consumption rates over four temporal phases spanning a total of 72 minutes: pre-injection (pre-treatment), basal (following test compound injection), maximal (following FCCP uncoupler injection), and inhibited (following rotenone/antimycin A injection)CCTE_Simmons_MITO_basal_resp_rate is one of 4 assay components calculated from the CCTE_Simmons_MITO assay. It is designed to make measurements of basal respiration using a form of respirometric reporter, as detected with […] signals by Seahorse XF96 technology. Data from the assay component CCTE_Simmons_MITO_basal_resp_rate was analyzed at the endpoint, CCTE_Simmons_MITO_basal_resp_rate_OCR, with bidirectional fitting relative to DMSO as the negative control and baseline of activity. Using a type of respirometric reporter, measures of basal respiration for gain or loss-of-signal activity can be used to understand cellular oxygen consumption as it relates to cellular respiration. To generalize the intended target to other relatable targets, this assay endpoint is annotated to the mitochondria intended target family, where the subfamily is respiration.
Test chemicals were administered as a titrated series of 7 concentrations from 125 nM up to 100 uM [final] prior to kinetic endpoint detection at 6 minute intervals [3 min mix followed by 3 minutes measure] for 72 minutes. Three biological replicates of technical singles were run for every chemical concentration tested. Dimethylsulfoxide [DMSO] was used as the vehicle control. The electron transport chain inhibitor fenpyroximate was used as the positive control for decreased basal respiration and was administered as a titrated series of 6 concentrations from 250 nM up to 2.75 uM [final] with technical triplicates for the top concentration only. The uncoupler 2,4-dintirophenol was used as the positive control for increased basal respiration and was administered as a titrated series of 6 concentrations from 938 nM up to 40 uM [final] with technical triplicates for the top concentration only. A Seahorse XF Analzyer is required to measure the response.

Compound | outcome | AC50
CC(C)=CCCC(C)=CC=O | inactive | –
Cc1[nH]cnc1C[C@H]1CCc2c(C)c3ccccc3n2C1=O | – | 30.5 µM (active)
CC(C)c1cccc(C(C)C)c1N1C(=O)c2ccc(O)cc2C1=O | – | 20 µM (active)
Cn1c(=O)cc(Oc2ccc(F)cc2F)c2cnc(NCC(C)(C)O)nc21 | inactive | –
Cc1c(-c2cccnc2)c2ccccc2n1CCCCC(=O)O | – | 26.7 µM (active)
O=C(CCCCCCCCc1cccnc1)N1CCC(C=C(c2ccccc2)c2ccccc2)CC1 | inactive | –
CCOC(=O)COc1ccc2c(c1)CC(NCC(O)c1cccc(Cl)c1)CC2 (configuration not stated) | – | 32.9 µM (active)
O=C(O)c1cccc(N(Cc2cccnc2)c2ccc(OC(F)F)c(OC(F)F)c2)c1 | – | 1.03 µM (active)
CCn1nc(Cc2ccccc2)cc1C1CCN(C[C@H]2C[C@H](N(C)[C@@H](C(=O)O)C(C)C)C[C@@H]2c2cccc(F)c2)CC1 | – | 27.8 µM (active)
COc1ccc(/C=C/S(=O)(=O)NC(=O)c2ccc(C)cc2Cl)cc1 | – | 24.6 µM (active)
CC(C)CC(C)(O)C#CC(C)(O)CC(C)C (configuration not stated) | – | 50 µM (active)
CCOC(=O)c1ccc(C2CCC(NC[C@H](O)COc3ccc(O)c(NS(C)(=O)=O)c3)CC2)cc1 (some centres not stated) | inactive | –
Fc1ccccc1[C@@H](F)COC1CCC(Nc2ncnc3[nH]ncc23)CC1 (some centres not stated) | – | 14.1 µM (active)
COc1cccc(-c2ccc(/C=C\CN3CCCCCC3)cc2Cl)c1 | inactive | –
CC(C)=CCC/C(C)=C/CO | – | 45.7 µM (active)
CCOc1cccc(-n2cc(C(=O)N3CCN(c4cc(C(=O)O)c5ccccc5c4)CC3)nc2-c2ccc(C)cc2)c1 | inactive | –
COc1ccc2sc(C(=O)Nc3nnn[nH]3)c(OC(C)C)c2c1 | inactive | –
O=c1[nH]c2ccc(S(=O)CCN3CCC(Cc4ccc(F)cc4)CC3)cc2o1 (configuration not stated) | – | 49.7 µM (active)
CCCCCCc1ccc(O)cc1O | – | 20.4 µM (active)
Nc1cccc(N)c1 | inactive | –
Cc1ccc(N)cc1O | – | 50 µM (active)
C=CCCCCCCCCC(=O)O | – | 35.1 µM (active)
